According to PubChem BioAssay (NCATS):
Inconclusive results are not listed. Calls of active or inactive are those of the source. Unless noted, calls come from the whole dose curve; as a rule, active = well fitted curve in the direction sought with a large enough effect; inconclusive = small, poorly fitted or top-dose-only effect, or another doubt; inactive = no such curve, though single readings can be large; an effect the other way counts as inactive or inconclusive.

How the values were obtained:
[1] = NCATS anti-infectives library activity on HEK293 viability as a counter-qHTS vs the C. elegans viability qHTS (AID 1745854); note: % is set by controls: 0 for no effect and ±100 for the full control effect
Summary of the method: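 HEK293 cells, 1500 per well, exposed 24 hr at 37C in 5% CO2 to compounds in a 1:5 titration, up to 41.7 uM final. Viability read as CellTiter-Glo luminescence after 10 min at room temperature.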

[2] = Viability counterscreen for antagonist of constitutive androstane receptor (CAR) against the NCATS DSHEA and TCM libraries (AID 1794837);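 note: compound exposure lasted 24 h before viability reading; 0% is about no effect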
Summary of the method: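 Viability was measured by CellTiter-Fluor fluorescence (405/540 nm, 1 hr) in HepG2-CYP2B6-hCAR cells. Cells were co-treated 24 hr with 48 uM CITCO (final), antagonist mode, and test substances.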

[3] = target: Nuclear receptor subfamily 1 group I member 3 (Homo sapiens) (UniProt Q14994); assay: Primary qHTS for agonist of constitutive androstane receptor (CAR) against the NCATS DSHEA and TCM libraries (AID 1794839);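 note: HepG2 cells expressing human CAR with a CYP2B6 reporter plus PK11195 antagonist; 0% is about no effect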
Sequence of Nuclear receptor subfamily 1 group I member 3 (Homo sapiens) (Q14994 whole entry, looked up): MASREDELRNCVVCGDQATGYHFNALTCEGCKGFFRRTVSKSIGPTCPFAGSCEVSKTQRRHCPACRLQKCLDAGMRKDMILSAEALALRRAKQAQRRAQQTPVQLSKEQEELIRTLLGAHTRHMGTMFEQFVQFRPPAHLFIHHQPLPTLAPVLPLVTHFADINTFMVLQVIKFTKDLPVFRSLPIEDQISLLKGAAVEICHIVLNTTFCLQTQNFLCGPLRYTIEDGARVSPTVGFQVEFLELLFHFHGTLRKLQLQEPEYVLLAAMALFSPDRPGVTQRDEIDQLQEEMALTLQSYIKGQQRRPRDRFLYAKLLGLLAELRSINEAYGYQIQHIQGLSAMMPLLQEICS
Summary of the method: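 Agonist mode in presence of hCAR antagonist PK11195 (0.75 µM final): test substances, 24 h, 37 °C, on HepG2-CYP2B6-hCAR cells. Same-well readouts: fluorescence viability, then ONE-Glo luminescence; CITCO as reference agonist.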

[4] = HepG2 viability counterscreen (readout 1: protease activity) against the NCATS DSHEA and TCM libraries (AID 1794841);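 note: cells exposed to compounds for about 24 h before the protease read; 0% is about no effect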
Summary of the method: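 Readout 1: cellular protease activity, GF-AFC substrate (25 uM final, 30 min, fluorescence 380/510 nm). Readout 2: ATP content by CellTiter-Glo luminescence after 30 min at RT. Both follow ~24 h exposure of HepG2 cells (1,000/well) to substances.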

[5] = target: Cytochrome P450 3A4 (Homo sapiens) (UniProt P08684); assay: qHTS for inhibitors of CYP3A4 against the NCATS DSHEA and TCM libraries (AID 1919971);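 note: % is set by controls: 0 for no effect and ±100 for the full control effect; inhibition lowers luminescence from luciferin made by CYP3A4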
Sequence of Cytochrome P450 3A4 (Homo sapiens) (P08684 whole entry, looked up): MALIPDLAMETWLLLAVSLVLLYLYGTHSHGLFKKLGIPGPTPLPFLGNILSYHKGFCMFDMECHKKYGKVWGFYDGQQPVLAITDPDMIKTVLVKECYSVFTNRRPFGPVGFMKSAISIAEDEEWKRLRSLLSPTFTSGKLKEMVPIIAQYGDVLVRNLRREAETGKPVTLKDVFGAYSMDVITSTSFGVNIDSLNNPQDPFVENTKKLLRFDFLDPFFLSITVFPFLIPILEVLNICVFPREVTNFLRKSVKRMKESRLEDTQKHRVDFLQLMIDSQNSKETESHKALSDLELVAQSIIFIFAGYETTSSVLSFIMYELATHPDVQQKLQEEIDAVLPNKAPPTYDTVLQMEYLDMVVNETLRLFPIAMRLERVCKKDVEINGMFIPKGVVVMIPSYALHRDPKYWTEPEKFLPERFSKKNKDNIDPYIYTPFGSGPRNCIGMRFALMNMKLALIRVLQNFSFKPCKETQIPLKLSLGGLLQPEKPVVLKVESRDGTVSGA
Summary of the method: (§1)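 Luminescent P450-Glo readout. Enzyme plus pro-luciferin substrate in manufacturer buffer (typically 100 mM KPO4); 15 min RT preincubation; 1x NADPH regenerating system, 30-45 min RT in the dark; detection reagent 30 min.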

[6] = target: Cytochrome P450 2D6 (Homo sapiens) (UniProt P10635); assay: qHTS for inhibitors of CYP2D6 against the NCATS DSHEA and TCM libraries (AID 1919972); note: % is set by controls: 0 for no effect and ±100 for the full control effect
Sequence of Cytochrome P450 2D6 (Homo sapiens) (P10635 whole entry, looked up): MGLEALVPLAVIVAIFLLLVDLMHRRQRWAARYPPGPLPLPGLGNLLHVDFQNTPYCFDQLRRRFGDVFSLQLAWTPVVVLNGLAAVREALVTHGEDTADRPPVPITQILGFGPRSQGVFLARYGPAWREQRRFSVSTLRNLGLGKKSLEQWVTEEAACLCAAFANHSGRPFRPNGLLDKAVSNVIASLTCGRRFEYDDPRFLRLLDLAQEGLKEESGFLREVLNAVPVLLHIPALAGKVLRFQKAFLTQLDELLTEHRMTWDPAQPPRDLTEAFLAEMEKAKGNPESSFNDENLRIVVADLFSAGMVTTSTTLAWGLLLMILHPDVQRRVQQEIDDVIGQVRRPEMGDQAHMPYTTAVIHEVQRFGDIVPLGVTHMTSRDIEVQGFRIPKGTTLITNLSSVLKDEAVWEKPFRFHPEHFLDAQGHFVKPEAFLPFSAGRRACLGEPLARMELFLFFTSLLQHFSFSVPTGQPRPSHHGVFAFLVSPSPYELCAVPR
Summary of the method: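 Steps: enzyme plus luciferin substrate dispensed; test substances pinned; 15 min RT; 1x NADPH regenerating solution added, 30–45 min RT protected from light; detection reagent, 30 min RT; luminescence measured. Minus-enzyme wells as background.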

[7] = target: Cytochrome P450 2C19 (Homo sapiens) (UniProt P33261); assay: qHTS for inhibitors of CYP2C19 against the NCATS DSHEA and TCM libraries (AID 1919974);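 note: luminescence from luciferin released by CYP2C19 oxidation of a pro-luciferin substrate; % is set by controls: 0 for no effect and ±100 for the full control effect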
Sequence of Cytochrome P450 2C19 (Homo sapiens) (P33261 whole entry, looked up): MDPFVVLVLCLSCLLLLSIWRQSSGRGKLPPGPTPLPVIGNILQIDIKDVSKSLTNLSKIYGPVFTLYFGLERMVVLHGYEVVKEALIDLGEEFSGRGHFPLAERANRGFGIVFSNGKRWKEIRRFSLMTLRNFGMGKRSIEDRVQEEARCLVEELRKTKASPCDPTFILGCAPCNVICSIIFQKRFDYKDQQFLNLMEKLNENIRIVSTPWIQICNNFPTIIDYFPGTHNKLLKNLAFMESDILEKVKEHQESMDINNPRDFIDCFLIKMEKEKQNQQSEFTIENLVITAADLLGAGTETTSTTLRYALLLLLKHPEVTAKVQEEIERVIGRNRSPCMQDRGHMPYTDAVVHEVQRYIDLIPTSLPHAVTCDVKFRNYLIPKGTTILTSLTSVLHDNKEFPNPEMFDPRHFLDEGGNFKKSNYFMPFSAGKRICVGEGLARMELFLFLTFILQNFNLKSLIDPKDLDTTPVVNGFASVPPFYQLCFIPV
Summary of the method: as §1

[8] = KB-3-1 P-gp reporter qHTS against the NCATS DSHEA and TCM libraries (AID 1919975); note: 0% is about no effect
Summary of the method: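 Cell viability by CellTiter-Glo luminescence following ~72 h compound exposure (concentration-response). Uses parental, non-P-gp-overexpressing KB-3-1 line, 500 cells/well in DMEM/10% FBS, attached ~4 h before dosing.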

[9] = target: Cytochrome P450 1A2 (Homo sapiens) (UniProt P05177); assay: qHTS for inhibitors of CYPIA2 against the NCATS DSHEA and TCM libraries (AID 1919976);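 note: light from luciferin formed by CYP1A2 from a pro-luciferin substrate; series mostly up to about 37 µM; % is set by controls: 0 for no effect and ±100 for the full control effect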
Sequence of Cytochrome P450 1A2 (Homo sapiens) (P05177 whole entry, looked up): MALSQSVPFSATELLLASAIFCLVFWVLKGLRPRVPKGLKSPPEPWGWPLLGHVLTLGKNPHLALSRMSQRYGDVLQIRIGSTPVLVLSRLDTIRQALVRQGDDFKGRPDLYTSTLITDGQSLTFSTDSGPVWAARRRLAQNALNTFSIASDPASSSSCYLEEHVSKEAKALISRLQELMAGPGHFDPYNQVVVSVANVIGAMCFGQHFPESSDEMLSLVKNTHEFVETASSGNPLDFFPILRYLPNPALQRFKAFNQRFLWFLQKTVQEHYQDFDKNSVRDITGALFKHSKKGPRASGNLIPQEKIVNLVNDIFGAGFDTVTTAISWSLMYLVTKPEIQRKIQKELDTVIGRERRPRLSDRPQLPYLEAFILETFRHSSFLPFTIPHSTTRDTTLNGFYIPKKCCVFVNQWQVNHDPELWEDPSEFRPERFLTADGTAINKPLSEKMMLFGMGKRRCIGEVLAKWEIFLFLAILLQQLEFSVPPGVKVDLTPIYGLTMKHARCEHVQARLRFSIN
Summary of the method: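 Human CYP1A2 with its pro-luciferin substrate in supplier buffer (typically 100 mM KPO4) was pre-incubated with compounds 15 min at RT. Reaction was started with 1x NADPH regeneration solution and run 30-45 min at RT in the dark, then luminescence was read after P450-Glo detection reagent (30 min RT).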

[10] = Dual reporter qHTS for agonist of Pregnane X Receptor (hPXR) against the NCATS DSHEA and TCM libraries: Fluorescence readout (AID 1920058); note: 0% is about no effect
Summary of the method: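 hPXR-Luc HepG2 cells (2000/well) in phenol red-free medium with charcoal-stripped FBS attached for 5 h, then were exposed to compounds for about 24 h at 37 °C. Viability was read by CellTiter-Fluor fluorescence (Ex/Em 405/540 nm) after 1 h.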

[11] = target: Nuclear receptor subfamily 1 group I member 2 (Homo sapiens) (UniProt O75469); assay: Dual reporter qHTS for agonist of Pregnane X Receptor (hPXR) against the NCATS DSHEA and TCM libraries: Luminescence readout (AID 1920059); note: 0% is about no effect
Sequence of Nuclear receptor subfamily 1 group I member 2 (Homo sapiens) (O75469 whole entry, looked up): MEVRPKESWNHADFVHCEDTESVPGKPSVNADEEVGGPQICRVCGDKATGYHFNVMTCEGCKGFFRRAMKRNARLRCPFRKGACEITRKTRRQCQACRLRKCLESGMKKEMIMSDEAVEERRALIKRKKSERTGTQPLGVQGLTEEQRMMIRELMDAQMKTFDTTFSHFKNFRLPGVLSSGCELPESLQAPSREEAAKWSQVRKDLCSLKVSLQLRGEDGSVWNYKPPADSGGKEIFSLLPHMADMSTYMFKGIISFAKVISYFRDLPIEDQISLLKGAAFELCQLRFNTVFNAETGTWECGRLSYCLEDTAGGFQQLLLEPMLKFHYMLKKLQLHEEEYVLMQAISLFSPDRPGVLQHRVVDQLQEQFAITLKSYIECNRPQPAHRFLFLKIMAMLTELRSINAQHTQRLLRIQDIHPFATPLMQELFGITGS
Summary of the method: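 hPXR-Luc HepG2 cells, 2000/well in 5% charcoal-stripped FBS medium, attached 5 h, then exposed 24 h at 37C to compounds. Viability by CellTiter-Fluor, then luciferase luminescence with ONE-Glo.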

[12] = target: Nuclear receptor subfamily 1 group I member 2 (Homo sapiens) (UniProt O75469); assay: Dual reporter qHTS for antagonist of Pregnane X Receptor (hPXR) against the NCATS DSHEA and TCM libraries: Luminescence Readout (AID 1920060);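 note: HepG2 cells carrying hPXR luciferase reporter stimulated with rifampicin at 2 µM; 0% is about no effect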
Summary of the method: (§2)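 hPXR-Luc HepG2 cells exposed 24 h at 37 C to compounds with 2 uM rifampicin in antagonist mode; luciferase luminescence measured by ONE-Glo, with CellTiter-Fluor viability read beforehand.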

[13] = Dual reporter qHTS for antagonist of Pregnane X Receptor (hPXR) against the NCATS DSHEA and TCM libraries: Fluorescence Readout (AID 1920061); note: 0% is about no effect
Summary of the method: as §2

[14] = NCATS anti-infectives library activity on the primary C. elegans qHTS viability assay (AID 1745855; calls by dose curve)
Summary of the method: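 Viability is taken from GFP fluorescence of PE254-GFP-FLuc C. elegans imaged by laser cytometry over 7 days. Ten L1 worms per well grow at 21 °C on TOP10 E. coli capsules with titrated compound; levamisole marks toxicity.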

[15] = Viability counterscreen for agonist of constitutive androstane receptor (CAR) against the NCATS DSHEA and TCM libraries (AID 1794838); note: 0% is about no effect
Summary of the method: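 Cell viability, from CellTiter-Fluor fluorescence (405/540 nm), was scored after a 24 h, 37C exposure of HepG2 cells carrying CYP2B6 reporter and hCAR to test substances in presence of 0.75 uM PK11195.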

[16] = target: Cytochrome P450 2C9 (Homo sapiens) (UniProt P11712); assay: qHTS for inhibitors of CYP2C9 against the NCATS DSHEA and TCM libraries (AID 1919973); note: potency is the fitted concentration of half-maximal effect
Sequence of Cytochrome P450 2C9 (Homo sapiens) (P11712 whole entry, looked up): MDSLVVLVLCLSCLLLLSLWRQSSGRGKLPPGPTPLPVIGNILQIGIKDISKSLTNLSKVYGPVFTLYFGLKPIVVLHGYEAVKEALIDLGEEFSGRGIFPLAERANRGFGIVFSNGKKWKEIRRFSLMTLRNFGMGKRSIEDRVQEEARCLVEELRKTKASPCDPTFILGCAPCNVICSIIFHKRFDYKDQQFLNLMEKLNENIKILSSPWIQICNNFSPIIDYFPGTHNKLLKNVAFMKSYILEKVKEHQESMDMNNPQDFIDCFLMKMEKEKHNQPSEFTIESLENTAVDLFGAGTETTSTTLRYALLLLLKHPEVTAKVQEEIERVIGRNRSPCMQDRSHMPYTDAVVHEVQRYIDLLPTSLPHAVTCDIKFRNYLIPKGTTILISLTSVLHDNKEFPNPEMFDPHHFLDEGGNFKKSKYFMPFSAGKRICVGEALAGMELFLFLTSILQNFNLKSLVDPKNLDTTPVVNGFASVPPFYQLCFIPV
Summary of the method: as §1

[17] = qHTS Counterscreen for compound interference against the NCATS DSHEA and TCM libraries (AID 1919978); settings: firefly luciferase detection reagent interference, luminescence;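 note: compounds preincubated with 1 µM D-luciferin or buffer before detection reagent; % of control where 0% means no effect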
Summary of the method: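 With 1 uM D-luciferin or phosphate buffer only, compounds at final 19.5 nM–39.8 uM were incubated for 15 min at room temperature. Luciferase detection reagent was then added, and luminescence was measured after a further 30 min at room temperature.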

[18] = target: Glutathione peroxidase 1 (Homo sapiens) (UniProt P07203); assay: Primary qHTS Assay for Inhibitors of Recombinant Selenoprotein Glutathione Peroxidase 1 (GPX1) (AID 1845191); note: % is set by controls: 0 for no effect and ±100 for the full control effect; nearly all actives have a fitted effect of over 65% in size
Sequence of Glutathione peroxidase 1 (Homo sapiens) (P07203 whole entry, looked up): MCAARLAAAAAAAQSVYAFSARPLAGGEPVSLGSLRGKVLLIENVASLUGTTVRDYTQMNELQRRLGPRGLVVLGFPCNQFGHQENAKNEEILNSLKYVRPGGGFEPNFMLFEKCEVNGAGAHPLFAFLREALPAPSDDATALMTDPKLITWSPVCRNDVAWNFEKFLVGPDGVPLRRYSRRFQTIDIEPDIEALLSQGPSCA
Summary of the method: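 GR-coupled assay: compounds preincubated 30 min at room temperature with GPX1, then reaction started with CHP; final 10 nM GPX1, 1 mM GSH, 0.5 mM CHP, 0.5 mM NADPH, 100 nM GR, 0.01% BSA, pH 7.5 Tris buffer. NADPH fluorescence (340/450 nm) read at 0 and 15 min.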

[19] = target: Phospholipid hydroperoxide glutathione peroxidase GPX4 (Homo sapiens) (UniProt P36969); assay: Primary qHTS Assay for Inhibitors of Recombinant Selenoprotein Glutathione Peroxidase 4 (GPX4) (AID 1845192); note: potency is the fitted concentration of half-maximal effect; nearly all actives have a fitted effect of over 65% in size
Sequence of Phospholipid hydroperoxide glutathione peroxidase GPX4 (Homo sapiens) (P36969 whole entry, looked up): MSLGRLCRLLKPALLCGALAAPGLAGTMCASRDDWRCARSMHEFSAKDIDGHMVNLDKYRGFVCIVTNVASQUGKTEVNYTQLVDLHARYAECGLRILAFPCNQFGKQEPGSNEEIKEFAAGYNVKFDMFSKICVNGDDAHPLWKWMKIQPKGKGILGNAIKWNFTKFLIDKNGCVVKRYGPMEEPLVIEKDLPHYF
Summary of the method: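 GR-coupled assay: recombinant GPX4 preincubated 30 min with compound at room temperature; final 200 nM GPX4, 1 mM GSH, 0.5 mM cumene hydroperoxide, 0.5 mM NADPH, 100 nM GR, 0.01% BSA, pH 7.5 Tris. NADPH fluorescence (340/450 nm) read at 0 and 15 min.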

CC(C)=CCC[C@](C)(OC1OC(COC2OCC(O)C(O)C2O)C(O)C(O)C1O)[C@H]1CC[C@]2(C)[C@@H]1[C@H](O)C[C@@H]1[C@@]3(C)CC[C@H](OC4OC(CO)C(O)C(O)C4OC4OC(CO)C(O)C(O)C4O)C(C)(C)[C@@H]3CC[C@]12C (some centres undefined)
inactive: Potency [1] | outcome [2] | Potency [3] | outcome [4] | Potency [5] | Potency [6] | Potency [7] | outcome [8] | Potency [9] | outcome [10] | Potency [11] | outcome [12] | outcome [13]

CCCC[C@H](NC(=O)[C@@H]1[C@@H]2[C@H](CN1C(=O)[C@@H](NC(=O)NC1(CS(=O)(=O)C(C)(C)C)CCCCC1)C(C)(C)C)C2(C)C)C(=O)C(=O)NC1CC1
inactive: Potency [1] | Potency [14]

O=C(/C=C/c1ccc(O)c2c1[C@H](C(=O)O)[C@@H](c1ccc(O)c(O)c1)O2)O[C@H](Cc1ccc(O)c(O)c1)C(=O)O
active: Potency [16] 14.1 µM
inactive: Potency [1] | outcome [2] | outcome [15] | Potency [3] | Potency [6] | Potency [7] | outcome [8] | Potency [9] | max response [17] -1.18% | outcome [10] | Potency [11] | outcome [12] | outcome [13]

COc1ccc2c(O[C@H]3CC4C(=O)N(C)CCCC/C=C\[C@@H]5C[C@@]5(C(=O)NS(=O)(=O)C5CC5)NC(=O)[C@@H]4C3)cc(-c3nc(C(C)C)cs3)nc2c1C (some centres undefined)
active: Potency [19] 2 µM
inactive: Potency [1] | Potency [18]

COC(=O)N[C@H](C(=O)N1CC2(CC2)C[C@H]1c1ncc(-c2ccc3c(c2)C(F)(F)c2cc(-c4ccc5nc([C@@H]6[C@H]7CC[C@H](C7)N6C(=O)[C@@H](NC(=O)OC)C(C)C)[nH]c5c4)ccc2-3)[nH]1)C(C)C
inactive: Potency [1]
active: Potency [19] 3.55 µM
